Assay results taken from PubChem BioAssay AID651813 (National Center for Advancing Translational Sciences (NCATS), 2012).
In all, about 2,100 compounds went through this assay and about 1,100 (52%) were called active. About 27% were inconclusive and are not listed. So high a share suggests a set chosen from earlier hits. The list shows a part of the results. Values without a mark were called inactive. Calls follow the shape of the dose curve; as a rule, active = well fitted inhibition curve with a large enough effect; inconclusive = small, poorly fitted or top-dose-only effect; inactive = no such curve, though single readings can be large or run the other way.

Each molecule was assayed against DNA dC->dU-editing enzyme APOBEC-3G (Homo sapiens) (UniProt Q9HC16) (assay: qHTS for inhibitors of Vif-A3G interactions: Cherry picks counterscreen). Conditions: HeLa A3G-eYFP + Vif (tagged APOBEC3G with the HIV-1 protein that degrades it), eYFP fluorescence, 24 h.
Procedure, shortened: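 HeLa cells stably expressing A3G-eYFP and Vif were treated for 24 h at 37 deg C with compounds at several concentrations; yellow fluorescence (Ex 488 nm, Em 500-530 nm) read by Acumen Explorer, MG132 as positive control.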
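Also: hits raise yellow fluorescence by blocking Vif-driven A3G-eYFP degradation; nearly all actives have a fitted effect of over 70% in size.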
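For max response in this document: max response given as percent of control signal.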
Potency is read from the fitted curve at half-maximal effect.

Chain of DNA dC->dU-editing enzyme APOBEC-3G (Homo sapiens) (Q9HC16 whole entry, looked up): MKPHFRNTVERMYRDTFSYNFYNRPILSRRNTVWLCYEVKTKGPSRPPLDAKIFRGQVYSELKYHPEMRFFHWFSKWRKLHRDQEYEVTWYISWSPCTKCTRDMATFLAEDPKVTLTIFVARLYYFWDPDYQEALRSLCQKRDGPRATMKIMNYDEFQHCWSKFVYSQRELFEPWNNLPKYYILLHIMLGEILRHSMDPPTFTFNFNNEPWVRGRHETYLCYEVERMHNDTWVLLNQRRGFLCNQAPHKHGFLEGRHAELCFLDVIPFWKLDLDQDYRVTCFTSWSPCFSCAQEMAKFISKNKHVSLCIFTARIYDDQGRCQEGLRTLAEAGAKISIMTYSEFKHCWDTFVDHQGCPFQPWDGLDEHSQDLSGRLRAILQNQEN

Structure (SMILES) | Potency | max response [%]
COc1ccccc1N1N=C(c2ccc([N+](=O)[O-])cc2)CC1c1ccccc1 (stereo not drawn) | 1.25 µM (active) | 
CCC(=O)NC(=S)Nc1cccc(Cl)c1N1CCCC1 |  | -18
Cc1nc2cc(NC(=O)CSc3nc4c(C)cccc4cc3C#N)ccc2s1 | 20.6 µM (active) | 
O=[N+]([O-])c1ccccc1C=NNC(=S)NN=Cc1ccccc1[N+](=O)[O-] | 8.86 µM (active) | 
CCOC(=O)/C(=C/C1=CC(=C/N(C)C)/C(=O)O1)C(C)=O |  | 1.47
FC(F)(Cl)c1nnc2ccc(Cl)nn12 | 6.27 µM (active) | 
COc1ccc(Nc2nc3cc(C)ccc3cc2C#N)cc1 | 18.4 µM (active) | 
Cc1ccc(C(=O)CSc2nc(-c3ccccc3)ccc2C#N)cc1 | 10.3 µM (active) | 
CC(=O)Nc1sc(/C(C#N)=C/c2ccc(Cl)c(Cl)c2)nc1-c1ccc(C)cc1 | 0.731 µM (active) | 
COCc1ccc(O)c2ncccc12 |  | 15.6
CCOC(=O)c1csc(NC(=O)c2cc(-c3ccccn3)nc3ccccc23)n1 |  | -7.52
CC(C)c1ccc(C(=O)NCCCNC(=O)c2cnccn2)cc1 |  | 10.5
COc1ccc(N=Cc2sc(O)c3ccccc23)cc1 | 3.96 µM (active) | 
CCN1CCc2nc3sc(C(=O)c4ccccc4)c(N)c3cc2C1 | 18.4 µM (active) | 
CCSC1=N/C(=C\C=C2/Oc3ccccc3N2CC)C(=O)S1 | 8.2 µM (active) | 
CC(C)n1cc(/C=C2\NC(=O)N(c3cccc(Cl)c3)C2=O)c2ccccc21 | 14 µM (active) | 
COc1ccc(NC(=O)C2(C)Cc3c(-c4cccc(C(N)=O)c4)ccnc3O2)cn1 (stereo not drawn) | 7.9 µM (active) | 
CCOC1=C/C(=C/c2c(N)n3nc(-c4ccccc4)sc3nc2=O)C=CC1=O |  | 19.6
Cc1ccc(S(=O)(=O)c2cc3ccccc3oc2=Nc2ccc3c(c2)OCO3)cc1 |  | 12.1
CN1/C(=C/C=C(/C#N)C(N)=O)C(C)(C)c2ccccc21 | 9.94 µM (active) | 
N#CCC(=O)N/N=C/c1ccc(N2N=C(c3ccccc3)CC2c2ccccc2)cc1 (stereo not drawn) | 16.4 µM (active) | 
Nc1c(C(=O)c2ccc(Cl)cc2)sc2nc3c(cc12)CCC3 | 16.4 µM (active) | 

Structure (SMILES) | Potency | max response [%]
COc1ccccc1Nc1nnc(SCC2CCCCO2)s1 (stereo not drawn) | 17.7 µM (active) | 
Cc1cccc(N=C2NC(=O)/C(=C/c3cccn3C)S2)c1 |  | -23.6
COc1ccc(-c2n[nH]c(C)c2-c2ccc(OC)c(OC)c2)c(O)c1 | 17.7 µM (active) | 
CC(NC(=O)c1ccc(Nc2nc3ccccc3n3nnnc23)cc1)c1ccccc1 (stereo not drawn) | 20.6 µM (active) | 
COc1ccc(S(=O)(=O)NN(C)c2nc(C(F)(F)F)nc3ccccc23)cc1 | 7.04 µM (active) | 
CCN(CC)c1ccc2cc(-c3nc(-c4cc(OC)c(OC)c(OC)c4)no3)c(=O)oc2c1 | 0.517 µM (active) | 
CCn1c(O)c(/C=N/NC(=O)c2ccncc2)c(=O)n(CC)c1=S |  | -1.22
O=C1S/C(=C/c2ccc(N3CCOCC3)o2)C(=O)N1Cc1c(F)cccc1Cl | 2.8 µM (active) | 
Cc1sc(NC(=O)c2sc3nc4c(C)cccc4cc3c2N)c(C#N)c1C | 17.7 µM (active) | 
COC(=O)c1sc(N)c(C(=O)OC)c1COC(=O)c1c(C)noc1C | 4.98 µM (active) | 
COc1ccc(-c2cc(C(F)F)n3ncc(C(=O)N4CCc5ccccc54)c3n2)cc1 | 2.23 µM (active) | 
Cc1ccc(CNC(=O)Cn2cc(C(=O)c3ccc(Cl)cc3)c(=O)c3ccc(C)nc32)cc1 |  | -25
COc1cc(OC)c(OC)cc1/C=C1\Oc2cc(OCC(=O)N3Cc4ccccc4C[C@H]3C(=O)O)ccc2C1=O | 2.06 µM (active) | 
O=Cc1s/c(=N\S(=O)(=O)c2ccccc2)n(CCCCl)c1Cl | 8.2 µM (active) | 
O=C(Nc1nc2ccccc2s1)c1ccc([N+](=O)[O-])o1 |  | -24.2
CCOc1cc(/C=C2\CCC/C(=C\c3cc(Cl)c(O)c(OCC)c3)C2=O)cc(Cl)c1O | 17.7 µM (active) | 
C/C(=N\NC(N)=S)C12CC3CC(CC(C3)C1)C2 |  | 27.9
Cc1c(C(=O)C(=O)N2CCCc3ccccc32)c2ccccc2n1C | 11.2 µM (active) | 
Cc1cccc(-c2noc(-c3ccc(NCc4ccco4)c([N+](=O)[O-])c3)n2)c1 | 20.6 µM (active) | 
COc1ccc(-c2c(C#N)c(N)nc(Sc3ccc(Cl)cc3)c2C#N)cc1 |  | -11.5
CN(C)c1ccc(/C=C/c2ccnc3c(Cl)cccc23)cc1 | 11.6 µM (active) | 
COc1ccc(C)c(Cn2c(-c3nonc3N)nc3ccccc32)c1 | 3.14 µM (active) | 

Structure (SMILES) | Potency | max response [%]
CC[n+]1ccc(/C=C/c2c[nH]c3ccccc23)cc1 | 9.2 µM (active) | 
CC(=O)c1ccc2cccc3c2c1N=CN3C | 12.5 µM (active) | 
O=[N+]([O-])c1cc(-c2nc(-c3ccccc3)no2)ccc1NCc1ccco1 | 10.3 µM (active) | 
CS(=O)(=O)N(CC(=O)N1CCN(Cc2ccccc2)CC1)c1ccccc1F |  | -9.78
Cc1ccc(S(=O)(=O)N2CCCCC2)cc1NC(=O)Cn1ncc(Cl)c(Cl)c1=O | 12.5 µM (active) | 
COc1ccccc1N1CCN(c2ncnc3c2oc2ccccc23)CC1 | 3.14 µM (active) | 
Cn1nnnc1SCCNCc1cc(Br)ccc1OCc1ccccc1Cl |  | -13.4
CCN(CC)c1ccc(NC(=O)c2cccc(F)c2)c(C)c1 | 4.98 µM (active) | 
S=C(Nc1ccccc1)N1CCn2c1nc1ccccc12 |  | -19.9
O=C1COc2ccc(C(=O)CSc3nc4ccccc4c(=O)n3-c3ccc(Cl)c(Cl)c3)cc2N1 | 18.4 µM (active) | 
C[C@]12CCC[C@H](O1)c1c(cc3c(c1O)C(=O)c1c(O)cc(O)cc1C3=O)O2 | 16.4 µM (active) | 
CCCCOc1nc2ccccc2nc1NS(=O)(=O)c1ccc(F)cc1 |  | -6.51
Cc1ccc(NC2=C(Cl)C(=O)N(C3CCCCC3)C2=O)cc1 |  | 6.01
CCN(CC)C(=O)Cn1c(=O)n(-c2ccccc2)c(=O)c2c3c(sc21)CCC3 |  | -20.5
COc1cc2c(cc1OC)CN(C(=O)c1ccc3nc[nH]c3c1)CC2 | 14 µM (active) | 
N#C/C(=C/c1ccc(N2CCOCC2)o1)C(=O)NC1CCCCC1 | 16.4 µM (active) | 
CCCCCCN1C[C@H](O)[C@@H](n2cc(COC(=O)c3ccccc3)nn2)C[C@@H]1c1ccc(C)cc1 |  | 4.43
CCN1/C(=C/c2cc[n+](C)cc2)C=Cc2cc(C)ccc21 | 23.1 µM (active) | 
COc1ccc2c(c1)/C(=C\c1cccc(/C=C3/C(=O)Nc4ccc(OC)cc43)n1)C(=O)N2 |  | -72.2
CCS(=O)(=O)N1CCc2cc(C(=O)N3CCN(c4cccc(C(F)(F)F)c4)CC3)ccc21 |  | -3.11
Cc1ccc(C)c(C2NC(=O)c3ccccc3N2)c1 (stereo not drawn) | 7.9 µM (active) | 
O=C(NCc1ccccc1)C(=O)NCC1COc2ccccc2O1 (stereo not drawn) | 12.5 µM (active) | 

Structure (SMILES) | Potency | max response [%]
O=C(CC1CC2CCC1C2)Nc1nc(-c2ccccn2)cs1 (stereo not drawn) |  | 10.6
CCC(C)n1c(NC(=O)c2ccccc2)c(C#N)c2nc3ccccc3nc21 (stereo not drawn) | 18.4 µM (active) | 
CCOCCCNC(=O)/C(C#N)=C/c1ccc([N+](=O)[O-])o1 | 23.1 µM (active) | 
C=CCN1C(=O)/C(=C2/Sc3ccc(OC)cc3N2CC)SC1=S | 11.6 µM (active) | 
CCN(CC)c1ccc(/C=c2/sc3nnc(-c4ccccc4C)n3c2=O)cc1 | 23.1 µM (active) | 
CCN(CC)c1ccc2cc(-c3nc(-c4ccccc4)no3)c(=O)oc2c1 | 2.06 µM (active) | 
Cc1cc2nc3s/c(=C/c4ccc(-c5ccccc5C(=O)O)o4)c(=O)n3c2cc1C | 23.1 µM (active) | 
O=C(NCc1cccnc1)c1cccc(NS(=O)(=O)c2ccc(Br)cc2)c1 | 4.44 µM (active) | 
O=C(NNC1=Nc2cccc3cccc1c23)c1ccc(Br)cc1 | 23.1 µM (active) | 
Cc1nc2ccc(NC(=O)c3cc(S(=O)(=O)N(C)c4ccccc4)ccc3Cl)cc2s1 | 16.4 µM (active) | 
CCCCN1C(=O)C2Cc3c([nH]c4ccccc34)CN2C1=S (stereo not drawn) | 15.8 µM (active) | 
Cc1ccc(-c2cc(NC=O)c3ncc(-c4cnn(C)c4)n3c2)cc1 | 3.14 µM (active) | 
CCCN1C(=O)/C(=C\C=C2\N(CC)c3ccccc3C2(C)C)SC1=S | 2.06 µM (active) | 
COc1ccc(CNCC(=O)Nc2ccccc2-n2cccc2)cc1 | 9.94 µM (active) | 
Cn1c(=O)c2cc(NC(=O)NCc3ccc(F)cc3)ccc2n1C/C=C/c1ccccc1 | 5.59 µM (active) | 
O=C(NC1CC1)c1cccc2c1C(=O)c1ccc(N3CCC(Cc4ccccc4)CC3)cc1S2(=O)=O | 20.6 µM (active) | 
Cc1ccc(NC(=O)C2CCN(S(=O)(=O)c3ccc(Cl)c(C(F)(F)F)c3)CC2)nc1 |  | 8.66
COc1cc(OC)c(/C=C/c2ccc3ccccc3[n+]2C)c(OC)c1 | 20.6 µM (active) | 
CCOC(=O)c1cc(-c2ccccc2C)n(CC2CC(c3ccc(OC)cc3)=NO2)n1 (stereo not drawn) |  | -3.65
Cn1cc(/C=C/c2ccc3ccccc3n2)c2ccccc21 | 13 µM (active) | 
COc1cc2ccccc2cc1C(=O)N/N=C/c1cccs1 | 1.77 µM (active) | 
Nc1ccccc1/C=C/c1ccnc2ccccc12 | 16.4 µM (active) | 
